Laboratory results from PubChem BioAssay (NCI).
Compounds without any hit were thinned out: in the full panel of roughly 79,000, 15% have a hit. No stated cut-off is given here; in the data, active means growth inhibition above about 70%; inactive means the rest.

Experiments:
[1] = NCI Yeast Anticancer Drug Screen. Data for the rad50 strain (AID 155);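 further: 0% = growth of vehicle-only cultures of the same strain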; conditions: S. cerevisiae rad50 strain growth inhibition; at 50.0 µM; active compounds read high
Outline: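 Relative growth inhibition (compound vs vehicle) was measured in yeast with a defined repair-gene alteration.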

[2] = NCI Yeast Anticancer Drug Screen. Data for the mec2-1 strain (AID 157); conditions: S. cerevisiae mec2-1 strain, at 50.0 µM, active compounds read high
Outline: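 Strain: mec2-1 (DNA repair/cell cycle alteration). Compound exposure, then growth measured; inhibition expressed relative to vehicle.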

[3] = NCI Yeast Anticancer Drug Screen. Data for the sgs1 mgt1 strain (AID 161);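 further: 0% = growth of cultures given vehicle only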; conditions: S. cerevisiae sgs1 mgt1 strain, at 50.0 µM, active compounds read high
Outline: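 Mutant yeast exposed to compound; growth scored against vehicle-only wells.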

[4] = NCI Yeast Anticancer Drug Screen. Data for the cln2 rad14 strain (AID 165);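 further: 0% = growth equal to vehicle treated cultures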; conditions: S. cerevisiae cln2 rad14 strain, at 50.0 µM, active compounds read high
Outline: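 Compounds are applied to the cln2 rad14 yeast strain, and growth is then compared with that of vehicle-treated cultures to give inhibition.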

[5] = NCI Yeast Anticancer Drug Screen. Data for the bub3 strain (AID 167); conditions: S. cerevisiae bub3 mutant strain, at 50.0 µM, active compounds read high
Outline: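 Screening used yeast with an engineered genetic alteration affecting cell cycle control. Compound-exposed cultures were compared with vehicle cultures, and reduced growth was taken as inhibition.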

[6] = NCI Yeast Anticancer Drug Screen. Data for the mlh1 rad18 strain (AID 175); conditions: S. cerevisiae mlh1 rad18 strain growth inhibition; at 50.0 µM; active compounds read high
Outline: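 Read-out is yeast growth inhibition, calculated against vehicle-only controls. The compound was applied to a strain engineered with DNA damage repair alterations.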

Measured: growth inhibition

NC(CCCCCCCCCCP(=O)(O)O)C(=O)O (stereo unspecified)
inactive: [1] -39.6% | [2] -41.5% | [3] -76.4% | [4] -12.1% | [5] -19.6% | [6] -18.6%

CCOC(=O)NC(Nc1cc(Cl)ccc1OC)(C(F)(F)F)C(F)(F)F
inactive: [1] 2.5% | [2] -10.5% | [3] -26.1% | [4] 9.65% | [5] 6.85% | [6] -5.2%

CCOC(=O)C(C(=O)OCC)=C1N[C@H](C(=O)OCC)CS1
inactive: [1] -0.8% | [2] -17.5% | [3] -15.8% | [4] 13% | [5] -6.7% | [6] -22.8%

COc1ccc(C=C2C(=O)OC(C)(C)OC2=O)cc1OC
inactive: [1] -6.7% | [2] -8.85% | [3] -8.5% | [4] 30% | [5] -23.8% | [6] -4.85%

Nc1cccc(S(=O)(=O)O)c1
inactive: [1] -27.1% | [2] -10.8% | [3] -36.2% | [4] -37.1% | [5] -13.8% | [6] -5.2%

Nc1nc2c(ncn2C2OC(CO)C3OP(=O)(O)OC32)c(=O)[nH]1 (stereo unspecified)
inactive: [1] -8.5% | [2] -5.1% | [3] -19.4% | [4] -29.4% | [5] 0.2% | [6] -15.8%

COC1(OC)OC(c2ccc([N+](=O)[O-])cc2)=C(c2ccc([N+](=O)[O-])cc2)OC1(OC)OC
inactive: [1] 56% | [2] 49.9% | [3] 38.5% | [4] 57.4% | [5] 49% | [6] 37.9%

O=C(NC1C2CC3CC(C2)CC1C3)c1cc(/C=C/c2ccccc2)[nH]c(=S)n1 (stereo unspecified)
inactive: [1] 15.1% | [2] 2.35% | [3] 13.1% | [4] 12.2% | [5] -2.25% | [6] 14.3%

Cc1[nH]c2c(C)ccc(C)c2c1CC(=O)O
inactive: [1] 29.7% | [2] -15.1% | [3] -40.8% | [4] 17.1% | [5] -24.1% | [6] 10.2%

CNC1=C(Sc2ccc(C)cc2)C(=O)c2ccccc2C1=O
inactive: [1] -4.9% | [2] 1.8% | [3] 5.4% | [4] -0.45% | [5] -9.05% | [6] -8.7%

Cc1cc(C[C@H]2O[C@@H]3OC(C)(C)O[C@@H]3[C@H]3OC(C)(C)O[C@H]32)c2ccccc2n1
inactive: [1] -4.6% | [2] 12% | [3] 19.9% | [4] -4.2% | [5] 9.1% | [6] 17.6%

COc1ccc2[nH]c(=O)c(CO)c(CO)c2c1
inactive: [1] 0.45% | [2] -12.2% | [3] -1% | [4] -26.1% | [5] 0.55% | [6] 4.35%

CC(=O)c1cc2c(cc1C(C)C)CC[C@H]1[C@](C)(C#N)CCC[C@]21C
inactive: [1] 1% | [2] -1.15% | [3] 1.25% | [4] -26.6% | [5] 15.9% | [6] 31.3%

Cc1ccc(S(=O)(=O)NC(CCC(=O)NN)C(=O)NN)cc1 (stereo unspecified)
inactive: [1] 9.55% | [2] 7.2% | [3] -15.2% | [4] 5.95% | [5] -1.8% | [6] -43.4%

CC(=O)OC1CC(O)CC2=CCC3C4CCC(C(C)(O)C(O)CC5COC(=O)C5C)C4(C)CCC3C21C (stereo unspecified)
inactive: [1] 6.8% | [2] 5.4% | [3] 14.6% | [4] 3.45% | [5] -32.1% | [6] -30.1%

COC(=O)C1C(=O)c2ccccc2C(C)C1c1ccccc1C (stereo unspecified)
inactive: [1] 5% | [2] 41.4% | [3] 26.2% | [4] 4.15% | [5] 55.8% | [6] 27.6%

Cc1ccc(NCC(O)CN2CCOCC2)cc1 (stereo unspecified)
inactive: [1] 34.2% | [2] 14.3% | [3] 27.2% | [4] -8.05% | [5] 6.5% | [6] 36.2%

c1cnc2c(c1)-n1cccc1C1(CCOCC1)NN2
inactive: [1] -73.5% | [2] -30.2% | [3] -54.5% | [4] -11.3% | [5] -13.3% | [6] -40.9%

CN1CCS(=O)(=O)C2CCCCC2C1=O (stereo unspecified)
inactive: [1] 1.25% | [2] -13.4% | [3] 4.85% | [4] 11.8% | [5] 10.5% | [6] 1.1%

O=C(CCN(CCC(=O)c1ccccc1)CCC(=O)c1ccccc1)c1ccccc1
inactive: [1] 22.2% | [2] 11.8% | [3] -5.05% | [4] -31.3% | [5] 0.9% | [6] 26.9%

CCCCCCC1(C)CCC(=O)O1 (stereo unspecified)
inactive: [1] 15.3% | [2] 8.45% | [3] 6.2% | [4] -6.25% | [5] -5.9% | [6] 14.4%
